The values below come from PubChem BioAssay.

Structures are written as SMILES. Inconclusive results are not listed. Calls of active or inactive are those of the source.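 Rule for the calls, unless noted: active = normalized viability below 100% at a tested concentration; inactive = the rest.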

A short description of test [1]: growth inhibition of DIPG glioma cells, dose response, cell-based, JHH-DIPG-1, MIPE4.0, CellTiter-Glo, qHTS (AID 1347062; cut-off not given, nearly all actives have AC50 up to about 27 µM;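 for AC50: cells exposed to compound for two days before readout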). Particulars: JHH-DIPG-1 viability, CellTiter-Glo ATP luminescence. Background: In ATP-based viability assays light output follows the ATP content of the culture.
Test [2] can be described thus: growth inhibition of DIPG glioma cells, dose response, cell-based, SU-DIPG-IV, MIPE4.0, CellTiter-Glo, qHTS (AID 1347063; cut-off not given, nearly all actives have AC50 up to about 30 µM;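 note: compound exposure lasted 48 hours before the viability readout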). As to conditions: SU-DIPG-IV viability, CellTiter-Glo ATP luminescence.
A short description of test [3]: growth inhibition of DIPG glioma cells, dose response, cell-based, SU-DIPG-XIII, MIPE5.0, CellTiter-Glo, qHTS (AID 1347064; cut-off not given, nearly all actives have AC50 up to about 23 µM;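 note: cells exposed to compound for 48 hours before the viability read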). Particulars: SU-DIPG-XIII viability, CellTiter-Glo ATP luminescence.
The nature of test [4]: SU-DIPG-VI glioma cell viability, MIPE4.0 library, CellTiter-Glo luminescence, qHTS (AID 1347066; cut-off not given, nearly all actives have AC50 up to about 30 µM;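 note: cells exposed to compound for 48 hours before readout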). As to conditions: CellTiter-Glo ATP luminescence.
Test [5] can be described thus: SU-DIPG-XXV glioma cell viability, MIPE5.0 library, qHTS (AID 1347068; cut-off not given, nearly all actives have IC50 up to about 30 µM;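 note: cells exposed to compound for 48 hours before viability readout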). For orientation: qHTS replaces the single test concentration by a dilution series.
Test [6] is described as follows: sensitizers of A549 cells to miR-34 induction, primary screen, imaging, A549 dox-inducible miR-34, nuclei and caspase counts (AID 1347080;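 active = compounds whose cell count with miR-34 switched on is under 0.7 times the count with it off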). As to conditions: A549 miR-34 inducible, Hoechst nuclei count, 48 h.
Test [7] can be described thus: modifiers of HSF1 nuclear foci, imaging, Selleck Cancer Library (AID 1347162; in the data active = plate-normalised HSF1 focus index below about 0.46). As to conditions: human cells, at 10 µM; SSMD: measured here: HSF1 foci SSMD mean; cell count: measured here: cell number; plate-normalised HSF1 focus index: stronger effect = lower value.
Test [8] in a line: survival rescue of mitochondrial mutant cells in low glucose, primary screen, MELAS cybrids, Rieske KO mouse fibroblasts, CellTiter-Glo (AID 1508586;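 active = mean z-score across replicates of 1.96 or higher in either the MELAS or the Rieske mutant cell line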;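 note: z relative to plate mean and SD of compound and empty wells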).
Test [9] can be described thus: ovarian cancer cell viability with rucaparib, profiling panel, oncology-focused library, rucaparib conditional (AID 1508598). Particulars: patient-derived ovarian cancer cells, CellTiter-Glo viability, 144 h, stronger effect = lower value.
Test [10] is described as follows: viability loss in pontine glioma line – cell-based, SU-DIPG-XXV, MIPE5.0, CellTiter-Glo, qHTS, dose response (AID 1347065; cut-off not given, nearly all actives have AC50 up to about 26 µM;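 note: cells exposed to compound for 48 hours before ATP readout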). Particulars: CellTiter-Glo ATP luminescence.
A short description of test [11]: JHH-DIPG-1 glioma cell viability, MIPE5.0 library, CellTiter-Glo luminescence, qHTS (AID 1347067; cut-off not given, nearly all actives have AC50 up to about 26 µM;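 note: cells exposed to compound for 48 hours before readout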). As to conditions: JHH-DIPG-1 glioma viability, CellTiter-Glo ATP luminescence.
The mark [12] stands for this setting: stronger effect = lower value, cell number ratio, induced over uninduced.
The mark [13] stands for this setting: measured here: relative caspase fold change +Dox/-Dox.
The mark [14] stands for this setting: measured here: total cells with miR-34 induction, stronger effect = lower value.
[15] abbreviates: measured here: total cells without miR-34 induction.

In the case of `C[C@@H]1C/C=C/C=C/C=C/C=C/[C@@H](O[C@@H]2O[C@H](C)[C@@H](O)[C@H](N)[C@@H]2O)C[C@@H]2O[C@](O)(C[C@@H](O)C[C@@H]3O[C@H]3/C=C/C(=O)O1)C[C@H](O)[C@H]2C(=O)O`, the outcome in test [1] was inactive.
As for `Nc1nccc(Oc2ccc(NC(=O)c3c[nH]cc(-c4ccc(F)cc4)c3=O)cc2F)c1Cl`, the concentration at half-maximal activity (AC50) in [1] was 18.7 µM (active); in test [2], 16.6 µM (active); in test [3], 14.8 µM (active); in test [4], 26.4 µM (active). Besides, the IC50 in test [5] is 23.5 µM (active). In addition, the values for the fold change in [6] (setting [12]) and in test [6] (setting [13]) were 0.93 (inactive) and 0.882, respectively. In addition, the cell count was determined as 7750 in test [6] (setting [14]), 8330 in [6] (setting [15]) and 7240 in test [7]. This molecule also yielded an SSMD in [7] of -0.396. The plate-normalised HSF1 focus index in [7] was 0.991 (inactive). Moreover, the z-score is -0.165 (inactive) in test [8] (MELAS cybrid survival, CellTiter-Glo 48 h, stronger effect = higher value) and 0.168 in test [8] (Rieske KO mouse fibroblast survival, CellTiter-Glo 72 h). Further, the viability in test [9] (at 0.000305 µM, OCI-C5x cells, with rucaparib 10 µM, 100% = cells with rucaparib alone) is 110% (inactive); in [9] (at 0.000305 µM, OCI-C5x cells, without rucaparib), 130% (inactive); in test [9] (at 0.000305 µM, OCI-P5x cells, with rucaparib 20 µM, 100% = cells with rucaparib alone), 100% (inactive); in test [9] (at 0.000305 µM, OCI-P5x cells, without rucaparib), 117% (inactive); in test [9] (at 0.00122 µM, OCI-C5x cells, with rucaparib 10 µM, 100% = cells with rucaparib alone), 108% (inactive); in [9] (at 0.00122 µM, OCI-C5x cells, without rucaparib), 127% (inactive). Further, the viability in test [9] (at 0.00122 µM, OCI-P5x cells, with rucaparib 20 µM, 100% = cells with rucaparib alone) was 101% (inactive); in test [9] (at 0.00122 µM, OCI-P5x cells, without rucaparib) it was 114% (inactive); in [9] (at 0.00488 µM, OCI-C5x cells, with rucaparib 10 µM, 100% = cells with rucaparib alone), 118% (inactive); in test [9] (at 0.00488 µM, OCI-C5x cells, without rucaparib), 134% (inactive); in test [9] (at 0.00488 µM, OCI-P5x cells, with rucaparib 20 µM, 100% = cells with rucaparib alone), 106% (inactive); in test [9] (at 0.00488 µM, OCI-P5x cells, without rucaparib), 111% (inactive). Further, the viability was 117% (inactive) in test [9] (at 0.0195 µM, OCI-C5x cells, with rucaparib 10 µM, 100% = cells with rucaparib alone); 140% (inactive) in [9] (at 0.0195 µM, OCI-C5x cells, without rucaparib); 98.3% (active) in test [9] (at 0.0195 µM, OCI-P5x cells, with rucaparib 20 µM, 100% = cells with rucaparib alone); 107% (inactive) in test [9] (at 0.0195 µM, OCI-P5x cells, without rucaparib); 104% (inactive) in [9] (at 0.0781 µM, OCI-C5x cells, with rucaparib 10 µM, 100% = cells with rucaparib alone); 122% (inactive) in test [9] (at 0.0781 µM, OCI-C5x cells, without rucaparib). Further, the viability in test [9] (at 0.0781 µM, OCI-P5x cells, with rucaparib 20 µM, 100% = cells with rucaparib alone) is 106% (inactive); in test [9] (at 0.0781 µM, OCI-P5x cells, without rucaparib) it was 98.3% (active); in test [9] (at 0.313 µM, OCI-C5x cells, with rucaparib 10 µM, 100% = cells with rucaparib alone), 133% (inactive); in [9] (at 0.313 µM, OCI-C5x cells, without rucaparib), 122% (inactive); in [9] (at 0.313 µM, OCI-P5x cells, with rucaparib 20 µM, 100% = cells with rucaparib alone), 102% (inactive); in test [9] (at 0.313 µM, OCI-P5x cells, without rucaparib), 99.4% (active). Also, the viability in test [9] (at 1.25 µM, OCI-C5x cells, with rucaparib 10 µM, 100% = cells with rucaparib alone) was 132% (inactive); in [9] (at 1.25 µM, OCI-C5x cells, without rucaparib) it was 123% (inactive); in test [9] (at 1.25 µM, OCI-P5x cells, with rucaparib 20 µM, 100% = cells with rucaparib alone), 99.9% (active); in test [9] (at 1.25 µM, OCI-P5x cells, without rucaparib) it was 101% (inactive); in test [9] (at 5 µM, OCI-C5x cells, with rucaparib 10 µM, 100% = cells with rucaparib alone) it was 149% (inactive); in test [9] (at 5 µM, OCI-C5x cells, without rucaparib), 139% (inactive). Moreover, the viability is 59% (active) in test [9] (at 5 µM, OCI-P5x cells, with rucaparib 20 µM, 100% = cells with rucaparib alone) and 89.1% (active) in test [9] (at 5 µM, OCI-P5x cells, without rucaparib).
With `Cn1cc(-c2[nH]c3cc(NC(=O)[C@H](N)C4CCCCC4)cc4c3c2C=NNC4=O)cn1`, the AC50 was 0.418 µM (active) in test [1]; 1.18 µM (active) in test [2]; 2.09 µM (active) in test [3]; 1.18 µM (active) in [10]; 16.6 µM (active) in test [11]. Besides, in test [5], the IC50 is 4.68 µM (active). The molecule also came in with an SSMD in test [7] of -1.12. Besides, the cell count in test [7] came to 6990. Further, in test [7], the plate-normalised HSF1 focus index is 0.932 (inactive).
Take `CO[C@H]1C[C@@H]2CC[C@@H](C)[C@@](O)(O2)C(=O)C(=O)N2CCCC[C@H]2C(=O)O[C@H]([C@@H](C)C[C@@H]2CC[C@@H](O)[C@H](OC)C2)CC(=O)[C@H](C)/C=C(\C)[C@@H](O)[C@@H](OC)C(=O)[C@H](C)C[C@H](C)/C=C/C=C/C=C/1C`: the AC50 in test [1] is 20.9 µM (active); in [2], 20.9 µM (active); in test [10] it was 16.6 µM (active); in test [11], 23.5 µM (active). Also, the fold change was 0.999 (inactive) in [6] (setting [12]) and 1.23 in [6] (setting [13]). Moreover, the results for the cell count in test [6] (setting [14]) and in test [6] (setting [15]) were 3690 and 3700, respectively.
As for `Oc1ccc(C2=Cc3ccc(O)cc3OC2)cc1`, the results for the AC50 in test [1] and in [2] were 8.33 µM (active) and 3.32 µM (active), respectively. For the same molecule, in test [10], the call was inactive.
On to `CC(O)[C@@H]1NC(=O)[C@H](CCCCN)NC(=O)[C@@H](Cc2c[nH]c3ccccc23)NC(=O)[C@H](Cc2ccccc2)NC(=O)[C@@H](NC(=O)[C@H](N)Cc2ccccc2)CSSC[C@@H](C(=O)N[C@H](CO)[C@@H](C)O)NC1=O` (stereo not given in full), for which the result in [1], in test [2] and in test [4] was inactive.

In general, AC50 refers to the concentration at which the activity in the assay is half-maximal. Usually IC50 stands for the midpoint of a concentration-inhibition curve. As usually defined, the viability is a read-out of living cells in per cent, often relative to untreated cells.
